Records with an inconclusive call do not appear. The source made the active and inactive calls. How the source made its calls: active means hit-call score of the fitted dose curve at least 0.9, where 1 is the maximum; inconclusive means response in the unintended direction; inactive means score below 0.9.

The test in a line: ACEA_ER_AUC_viability: ACEA Biosciences xCELLigence Real-Time Cell Analysis on Estrogen Receptor Agonism for Viability (AID 2283782).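 Further: continuous compound exposure with impedance area under curve over 80 h; hit means loss of impedance signal meaning reduced cell growth or viability.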 A digest of the protocol:
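T-47D human breast cells in phenol red-free RPMI1640 with 10% charcoal-stripped FBS were dosed with an 8-point 1:4 dilution series from 100 uM top final concentration, in duplicate. Impedance-based growth was followed for 80 h; AUC analysed versus DMSO.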
Consider `O=C(O)CCC(F)(C(F)(F)F)C(F)(F)F`, for which the compound was called inactive.

In the case of `O=C(Cl)c1ccc(Cl)cc1`, the compound was called inactive.

For the compound `ClCc1ccccn1`, the AC50 (as a rule, the concentration at which the activity in the assay is half-maximal) was 50 µM (active).

As to `CCC(C)c1cccc(C(C)CC)c1O` (configuration not stated), the AC50 is 77.1 µM (active).

Take `ClCc1cccnc1`: the AC50 was 50 µM (active).

In the case of `Cc1cc(=O)[nH]o1`, the call was inactive.

`O=[N+]([O-])c1ccc2c3c(cccc13)CC2`: the result was inactive.

As to `ClC1=C(Cl)[C@]2(Cl)[C@H]3[C@H]([C@H]4C=C[C@H]3C4)[C@@]1(Cl)C2(Cl)Cl`, the concentration at half-maximal activity (AC50) is 83.2 µM (active).

Turning to `CCN(CC)C(=O)Cl`, the compound was classed as inactive.

`CC(C)CCCCCCOC(=O)c1ccccc1C(=O)OCCCCCCC(C)C`: the AC50 is 40.9 µM (active).

With `Oc1c(I)cc(I)cc1I`, the concentration at half-maximal activity (AC50) is 87.9 µM (active).

Consider `CN(CCCC(=O)c1cccnc1)N=O`, for which the outcome was inactive.

Regarding `O=[N+]([O-])c1c(Cl)c(Cl)cc(Cl)c1Cl`, the call was inactive.

Take `COC[C@H](C)N(C(=O)CCl)c1c(C)csc1C`: the compound was called inactive.

For the compound `C=CC(=O)N(C)C`, the AC50 was 50 µM (active).

As for `ClCCBr`, the outcome was inactive.

`Nc1ccc(N=Nc2ccc(-c3ccc(N=Nc4c(S(=O)(=O)O)cc5cc(S(=O)(=O)O)c(N=Nc6ccccc6)c(O)c5c4N)cc3)cc2)c(N)c1`: the compound was classed as inactive.

For the compound `N#CCc1ccc(Cl)cc1`, the call was inactive.

In the case of `COP(=S)(OC)Oc1cc(Cl)c(Cl)cc1Cl`, the half-maximal activity concentration (AC50) is 88 µM (active).

As to `CC(C)=C[C@@H]1[C@@H](C(=O)OCc2coc(Cc3ccccc3)c2)C1(C)C`, the result was inactive.

In the case of `O=CC=O`, the outcome was inactive.

Take `CC(=[OH+])/C=C(/C)[O-].CC(=[OH+])/C=C(/C)[O-].CC(=[OH+])/C=C(/C)[O-].[Al]`: the AC50 was 72.6 µM (active).

On to `C[C@@H](Oc1ccc(Cl)cc1Cl)C(=O)O`, for which the result was inactive.

Regarding `CCCCCCCCCl`, the result was inactive.

Take `COP(=S)(OC)Oc1cc(Cl)c(Br)cc1Cl`: the AC50 is 92.6 µM (active).

In the case of `COc1ccc(C(O)(c2cncnc2)C2CC2)cc1` (configuration not stated), the AC50 was 67.6 µM (active).

For `Nc1ccc(-c2ccc(N)c(Cl)c2)cc1Cl`, the result was inactive.

With `COC(=O)Cc1ccccc1`, the AC50 was 30.7 µM (active).

In the case of `CCc1ccccc1N`, the compound was classed as inactive.

On to `CCOP(=S)(OCC)Oc1ccc(S(C)=O)cc1` (configuration not stated), for which the compound was classed as inactive.

Consider `CCOC(=O)/C=C(C)/C=C/C[C@@H](C)CCCC(C)C`, for which the AC50 is 87.8 µM (active).

As to `C=CC(=O)OCCCCCC(C)C`, the outcome was inactive.

On to `COc1cc2c(cc1OC)[C@@]13CCN4CC5=CCO[C@H]6CC(=O)N2[C@H]1[C@H]6[C@H]5C[C@H]43`, for which the compound was classed as inactive.

As to `CCCCP(CCCC)CCCC`, the AC50 was 27.9 µM (active).

Regarding `N#CCCO`, the AC50 was 22 µM (active).

Consider `ClC1=C(Cl)[C@]2(Cl)[C@@H]3[C@@H](Cl)[C@@H](Cl)C[C@@H]3[C@@]1(Cl)C2(Cl)Cl`, for which the outcome was inactive.

As to `NC(=S)Nc1ccccc1`, the AC50 is 60.6 µM (active).

Values taken from PubChem BioAssay (EPA / NIEHS).
